Screening results deposited in PubChem BioAssay by several laboratories.
RecA intein inh – inhibitors of M. tuberculosis RecA intein splicing. 0.75% of 290,000 active. P9WHJ3. cell-free RecA intein splicing, fluorescence. inhibition, % (test concentration not listed). AID 2221; in the data active = inhibition above about 30%
Rv3671c protease – inhibitors of M. tuberculosis serine protease Rv3671c; P9WHR9; inhibition, % at 5.96 µM; 0.048% of 320,000 active; AID 2606; in the data active = inhibition above about 38%;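 note: extracellular domain of Rv3671c used as enzyme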
Mtb bLac sens – beta-lactam sensitization of Mtb H37Rv; M. tuberculosis H37Rv growth with meropenem, percent inhibition; inhibition, % at 25 µM; 0.27% of 330,000 active; AID 434955;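 note: growth measured after seven days incubation then overnight dye step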
PriA SSB inh – inhibitors of Klebsiella pneumoniae PriA binding to SSB C-terminal tail; inhibition, % at 33 µM; AlphaScreen SSBct-PriA binding, biotinylated peptide; AID 1272365; 0.6% of 430,000 active; in the data active = inhibition mostly above about 37%, no sharp cut-off; inactive = mostly below about 20%
UGM FP inh – blocks M. tuberculosis UGM enzyme. P9WIQ1. purified UGM, fluorescence polarization probe displacement. inhibition, % at 10 µM. 0.06% of 320,000 active. AID 504406; in the data active = inhibition above about 10%, passing the limit was not always enough
GFP chromo cs – counter-screen: blocks GFP chromophore formation | shares compounds with RecA intein inh | cell-free GFP chromophore formation, fluorescence | EC50, µM | 83% of 2,100 active | AID 434968
A number is an active result; – = inactive; · = no result shown. In the library only some 1.1% were active in any assay of this set; here they are far more common. Unless noted, the rule behind the calls is not given here.

SMILES	RecA intein inh	Rv3671c protease	Mtb bLac sens	PriA SSB inh	UGM FP inh	GFP chromo cs
Cc1ccc(-c2noc(-c3ccccc3C(=O)N3CCOCC3)n2)cc1	–	–	–	–	–	–
Cc1sc(N=Cc2ccccc2Cl)c(C#N)c1C	·	·	·	–	·	·
O=C(NCCn1ccc(-c2ccccn2)n1)c1ccc(F)cc1Cl	·	·	·	–	·	·
O=C(Nc1nnc(-c2ccccc2)s1)c1cc(S(=O)(=O)N2CCOCC2)c(Cl)cc1Cl	–	–	–	–	–	·
Cc1c(C(=O)NN)nn(-c2ccc(Cl)cc2)c(=O)c1C#N	42.6	–	–	–	–	30.6
CCc1cccc(CC)c1NC(=O)/C(C#N)=C/c1ccccc1C(F)(F)F	30.8	–	–	–	–	32.3
CN(C)c1ccc(Nc2nc(-c3cccnc3)cs2)cc1	–	–	–	–	–	·
N#CC1=C(N)Oc2n[nH]c(-c3cccs3)c2C1c1ccccc1C(=O)O (stereo unspecified)	76.1	–	–	–	–	12.2
CCOC(=O)C/C(C)=N/NC(=O)COc1ccccc1C	61.9	–	–	·	–	12.9
O=C1C(Cl)=C(N2CCOCC2)C(=O)N1c1ccccc1Cl	85.9	–	–	–	–	5.62
O=C(Nc1nc(-c2ccccn2)cs1)c1ccc(Oc2ccc(C(=O)Nc3nc(-c4ccccn4)cs3)cc2)cc1	·	·	·	–	·	·
Cc1ccc(C(=O)C(OC(=O)CN2C(=O)c3ccccc3C2=O)c2ccccc2)cc1C (stereo unspecified)	31	–	–	–	–	–
Cc1ccc(S(=O)(=O)Nc2ccc(O)c3cccnc23)cc1	·	–	–	–	–	·
CN(C)C(=S)N=Nc1[nH]c2ccccc2c1O	59	–	–	–	–	8.2
Oc1ccc2ncccc2c1N=Nc1cccc2ncccc12	·	·	·	–	·	·
C=CCn1c(-c2cccnc2Cl)nc2ccccc21	85	–	–	–	–	–
Cc1nc(Nc2cccnc2)sc1C(=O)O	·	·	·	–	·	·
Cc1ccc(S(=O)(=O)/N=C2/C=C(C3C(=O)CC(C)(C)CC3=O)C(=O)c3ccccc32)cc1	84.7	–	–	·	–	9.92
CC1=CC(=Nc2c(C)n(C)n(-c3ccccc3)c2=O)C=C(C)C1=O	–	–	–	–	–	·
COc1cccc(C(C[N+](=O)[O-])c2c(C)[nH]n(-c3ccccc3)c2=O)c1 (stereo unspecified)	96	–	–	–	–	27
O=c1cc(-c2c(F)c(F)c(F)c(F)c2F)oc2c(F)c(F)c(F)c(F)c12	86.1	–	–	–	–	13.4
Cc1cc(C)n(CC(=O)NN=Cc2cccs2)n1	·	·	·	–	·	·
CC(=NNC(=O)CSc1nc2ccccc2[nH]1)c1ccncc1	·	·	·	–	·	·
Cc1occc(=O)c1OC(=O)c1ccc([N+](=O)[O-])cc1	·	·	·	–	·	·
O=C(Nc1nnc(Cc2cccs2)o1)c1ccccc1	·	·	·	–	·	·
SMILES	RecA intein inh	Rv3671c protease	Mtb bLac sens	PriA SSB inh	UGM FP inh	GFP chromo cs
O=C(Nc1nc(-c2ccccc2)cs1)C1COc2ccccc2O1 (stereo unspecified)	–	–	–	–	–	·
CC(=NNc1nc2ccccc2[nH]1)c1ccc2c(c1)OCO2	·	·	·	–	·	·
Cc1cccc(S(=O)(=O)Nc2ccc3c(c2)CCC(=O)N3Cc2ccccc2)c1	·	·	·	–	·	·
OC(COCc1ccc(Cl)cc1)CN1CCN(c2ccccc2F)CC1 (stereo unspecified)	·	·	·	–	·	·
COc1cc(NC(=O)CSc2ncnc3nc(N(C)C)sc23)cc(OC)c1OC	·	·	·	–	·	·
COc1ccc(C2NC(c3ccc(OC)cc3OC)C(C)C(=O)C2C)c(OC)c1 (stereo unspecified)	51.2	–	–	–	–	–
COc1cc(C(c2c(C)[nH][nH]c2=O)c2c(C)[nH][nH]c2=O)ccc1OC(C)C	97	–	–	–	–	0.45
CC(C)C[C@H]1C(=O)N2CCC[C@H]2[C@]2(O)O[C@](NC(=O)[C@@H]3C=C4c5cccc6[nH]c(Br)c(c56)CC4N(C)C3)(C(C)C)C(=O)N12 (stereo partly specified)	55.6	–	–	–	–	–
COc1ccccc1NC(=O)C1=C(C)Nc2nnnn2C1c1ccncc1 (stereo unspecified)	39	–	–	–	–	–
COC(=O)C(C(=O)OC)C(CC(=O)c1ccc(C)cc1)c1cc(OC)c(OC)c(OC)c1 (stereo unspecified)	–	–	–	–	–	·
Cc1nnc(SCC(=O)NCc2ccccc2Cl)c2c1cnn2-c1ccccc1	·	·	·	–	·	·
Cc1ccc(N(C)S(=O)(=O)c2c(-c3cccc(F)c3)csc2C(=O)NCc2ccco2)cc1	·	·	·	–	·	·
O=c1[nH]cc(N=Cc2cc(Cl)cc(Cl)c2O)c(=O)[nH]1	76.8	–	–	–	–	13.4
CC1CCC(C)(NS(=O)(=O)OCC(Cl)(Cl)Cl)CC1 (stereo unspecified)	–	–	–	–	–	·
COc1ccc(C(O)c2nccc3cc(OC)c(OC)cc23)cc1OC (stereo unspecified)	53.4	–	–	–	–	25.2
CO[C@@H](CNS(=O)(=O)c1cc2c3c(c1)CCN3C(=O)CC2)c1ccccc1Cl	·	·	·	–	·	·
O=C(NCc1ccccn1)C1CCCN(S(=O)(=O)c2ccccc2)C1 (stereo unspecified)	–	–	–	–	–	·
